Among the data in PubChem BioAssay (NCATS) are Potency values, retold here.

Inconclusive results are not listed. Calls of active or inactive are those of the source. Calls come from the whole dose curve; as a rule, active = well fitted cell-killing curve with a large enough effect; inconclusive = small, poorly fitted or top-dose-only effect, or effect the other way; inactive = no such curve, though single readings can be large or run the other way.

Assay [1] in a line: Quantitative High-Throughput drug screen in 47 multiple myeloma cell lines against the NCATS MIPE library collection: Delta47_JCRB cell viability assay (AID 1918925; note: nearly all actives have a fitted effect of over 45% in size). The method, boiled down:
(§1)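 Primary qHTS used for cherry-picking: cells at 500/well, library compounds for 48 h (37C, 5% CO2), luminescent ATP assay.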

Assay [2] in a line: Quantitative High-Throughput drug screen in 47 multiple myeloma cell lines against the NCATS MIPE library collection: AMO1_DSMZ cell viability assay (AID 1918927; note: nearly all actives have a fitted effect of over 30% in size). The method, boiled down: as §1
Assay [3] in a line: Quantitative High-Throughput drug screen in 47 multiple myeloma cell lines against the NCATS MIPE library collection: ARP1_JJKsccF8 cell viability assay (AID 1918928; note: nearly all actives have a fitted effect of over 40% in size). The method, boiled down:
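Viability screen: myeloma cells (500/well) incubated 48 h at 37 °C, humidified 5% CO2, with pinned library compounds; CellTiter-Glo added, luminescence read; DMSO wells set 100%, medium-only wells 0%.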

The nature of assay [4]: Quantitative High-Throughput drug screen in 47 multiple myeloma cell lines against the NCATS MIPE library collection: ARD_JJKsccE7 cell viability assay (AID 1918929). The method, boiled down: as §1
The nature of assay [5]: Quantitative High-Throughput drug screen in 47 multiple myeloma cell lines against the NCATS MIPE library collection: EJM_DSMZ cell viability assay (AID 1918926; note: nearly all actives have a fitted effect of over 30% in size). Put shortly: as §1
Potency is the fitted concentration of half-maximal effect.

Turning to `CCOC(=O)[C@H](CCc1ccccc1)N[C@@H](C)C(=O)N1[C@@H](C(=O)O)C[C@H]2CCC[C@@H]21`, the Potency is 8330 nM (active) in assay [1], 7430 nM (active) in assay [2], 20900 nM (active) in assay [3] and 9350 nM (active) in assay [4].

Turning to `COC(=O)[C@@H]1[C@H]2C[C@@H]3c4[nH]c5ccccc5c4CCN3C[C@@H]2CC[C@@H]1O`, the Potency result in assay [1], in assay [5], in assay [2], in assay [3] and in assay [4] was “inactive” in each case.

In the case of `COc1cc(N2CCC(C(N)=O)CC2)ccc1Nc1nc(N)c(Cl)c(Nc2ccccc2S(=O)(=O)C(C)C)n1`, the Potency was 83.3 nM (active) in assay [1]; 105 nM (active) in assay [5]; 5260 nM (active) in assay [2]; 1320 nM (active) in assay [3]; 59 nM (active) in assay [4].

Regarding `CCN(CC)CCNC(=O)c1c(C)[nH]c(C=C2C(=O)Nc3ccc(F)cc32)c1C`, the Potency in assay [1] was 1520 nM (active); in assay [5], 12100 nM (active); in assay [2] it was 3400 nM (active); in assay [3], 4810 nM (active); in assay [4], 2150 nM (active).

For the compound `OCCN1C[C@H](O)[C@@H](O)[C@H](O)[C@@H]1CO`, the Potency entry in assay [1], in assay [5], in assay [2], in assay [3] and in assay [4] was “inactive” in each case.

`CN[C@H]1[C@@H](O)[C@@H]2O[C@@H]3O[C@H](C)CC(=O)[C@]3(O)O[C@@H]2[C@@H](NC)[C@H]1O`: the Potency is 1180 nM (active) in assay [1], 418 nM (active) in assay [2], 1320 nM (active) in assay [3] and 469 nM (active) in assay [4].

In the case of `CC(C)(O)CC[C@@H](O)[C@](C)(O)[C@H]1CC[C@@]2(O)C3=CC(=O)[C@@H]4C[C@@H](O)[C@@H](O)C[C@]4(C)[C@@H]3CC[C@]12C`, the Potency result in assay [1], in assay [5], in assay [2], in assay [3] and in assay [4] was “inactive” each time.

Consider `Cc1[nH]c(C=C2C(=O)Nc3ccccc32)c(C)c1CCC(=O)O`, for which the Potency in assay [1] was 4690 nM (active); in assay [5] it was 5900 nM (active); in assay [2] it was 1480 nM (active); in assay [4], 20900 nM (active).

As to `O=C(C=Cc1ccc(CN(CCO)CCc2c[nH]c3ccccc23)cc1)NO`, the Potency is 105 nM (active) in assay [1]; 235 nM (active) in assay [5]; 93.5 nM (active) in assay [2]; 83.3 nM (active) in assay [3]; 93.5 nM (active) in assay [4].

In the case of `CCc1cc(C(C)=NOCc2ccc(C3CCCCC3)c(C(F)(F)F)c2)ccc1CN1CC(C(=O)O)C1`, the Potency in assay [1] was 20900 nM (active); in assay [4], 4690 nM (active).

With `COc1ccc(S(=O)(=O)Nc2cc(-c3c(O)ccc4ccccc34)c(O)c3ccccc23)cc1`, the Potency in assay [1] is 9350 nM (active); in assay [5], 23500 nM (active); in assay [2] it was 14800 nM (active); in assay [3] it was 11800 nM (active); in assay [4] it was 5260 nM (active).

Turning to `C[C@H](NCc1ccc2c(c1)nc(NC(=O)c1ccc(-c3cn[nH]c3)s1)n2CCc1ccccc1)C(C)(C)C`, the Potency in assay [1] is 662 nM (active); in assay [5], 1050 nM (active); in assay [2] it was 662 nM (active); in assay [3], 1320 nM (active); in assay [4], 526 nM (active).

For the compound `Cc1cnn(C)c1C(=O)Nc1cc(Nc2ccc3c(C=Cc4ccccn4)n[nH]c3c2)ccc1F`, the Potency in assay [1] was 8330 nM (active); in assay [2] it was 9350 nM (active); in assay [4], 4180 nM (active).

As to `N#CC(=C(O)c1ccc(Cl)cc1Cl)c1nc2cc(Cl)ccc2c(=O)[nH]1`, the Potency entry in assay [1], in assay [5], in assay [3] and in assay [4] was “inactive” in each case. The Potency in assay [2] was 1050 nM (active).

As to `C#C[C@]1(O)CC[C@@H]2[C@@H]3CCC4=CC(=O)CC[C@@H]4[C@H]3CC[C@@]21CC`, the Potency result in assay [1], in assay [5] and in assay [3] was “inactive” each time.

Regarding `Cc1nc(NC(=O)N2CCC[C@@H]2C(N)=O)sc1-c1ccnc(C(C)(C)C(F)(F)F)c1`, the Potency in assay [1] was 1660 nM (active); in assay [3], 418 nM (active).

`COC(=O)[C@@H]1CC2=CC(=O)CC[C@]2(C)[C@@]23O[C@@H]2C[C@@]2(C)[C@H](CC[C@@]24CCC(=O)O4)[C@@H]13`: the Potency entry in assay [5], in assay [2] and in assay [4] was “inactive” in each case.

Consider `C=C1CCC2[C@](C)(CO)C(O)CC[C@]2(C)C1CC=C1C(=O)OCC1O` (some centres not stated), for which the Potency entry in assay [1], in assay [5], in assay [3] and in assay [4] was “inactive” in each case.

Consider `C[C@]12C=CC(=O)N[C@@H]1CC[C@H]1[C@H]3CC[C@@H](C(=O)Nc4cc(C(F)(F)F)ccc4C(F)(F)F)[C@@]3(C)CC[C@@H]12`, for which the Potency result in assay [2] and in assay [4] was “inactive” each time.

In the case of `C#C[C@]1(O)CC[C@@H]2[C@@H]3CCc4cc(O)ccc4[C@H]3CC[C@@]21C`, the Potency in assay [1] is 7430 nM (active); in assay [5], 6620 nM (active); in assay [2] it was 16600 nM (active); in assay [3] it was 23500 nM (active); in assay [4] it was 18700 nM (active).

Take `COc1ccc(CCC(=O)c2c(O)cc(O[C@@H]3O[C@H](CO)[C@@H](O)[C@H](O)[C@@H]3O[C@@H]3O[C@@H](C)[C@H](O)[C@@H](O)[C@@H]3O)cc2O)cc1O`: the Potency result in assay [5], in assay [2] and in assay [4] was “inactive” in each case.

For `COC(=O)C=CC(=O)OC`, the results for the Potency in assay [1] and in assay [4] were 1320 nM (active) and 1180 nM (active), respectively. In assay [2], the Potency entry was “inactive”.

Turning to `Cc1ccc([N+](=O)[O-])cc1S(=O)(=O)N(C)N=Cc1cnc2ccc(Br)cn12`, the Potency in assay [5] was 23.5 nM (active); in assay [2], 14.8 nM (active); in assay [3] it was 26.4 nM (active); in assay [4], 11.8 nM (active).

As for `Cc1cn([C@@H]2O[C@H](CO)[C@@H](O)[C@H]2F)c(=O)[nH]c1=O`, the Potency entry in assay [1], in assay [5], in assay [2] and in assay [4] was “inactive” in each case.

With `CCCCCCCCCCCC(CC1OC(=O)C1CCCCCC)OC(=O)C(CC(C)C)NC=O` (configuration not stated), the Potency result in assay [2], in assay [3] and in assay [4] was “inactive” throughout.

In the case of `C[C@H]1COc2c(N3CCN(C)CC3)c(F)cc3c(=O)c(C(=O)O)cn1c23`, the Potency entry in assay [2] and in assay [3] was “inactive” each time.

As for `CC(C)(O)Cn1c(NC(=O)c2ccc(-c3cn[nH]c3)s2)nc2cc(CN3CCOCC3)ccc21`, the Potency is 833 nM (active) in assay [1]; 1050 nM (active) in assay [5]; 469 nM (active) in assay [2]; 1180 nM (active) in assay [3]; 469 nM (active) in assay [4].

As to `Cn1cc(C=CC(=O)c2cccc(F)c2)cc1C=CC(=O)NO`, the Potency was 18700 nM (active) in assay [1], 18700 nM (active) in assay [2], 16600 nM (active) in assay [3] and 16600 nM (active) in assay [4].

Consider `CCN1CCN(C(=O)N[C@H](C(=O)N[C@@H]2C(=O)N3C(C(=O)O)=C(CSc4nnnn4C)CS[C@@H]23)c2ccc(O)cc2)C(=O)C1=O`, for which the Potency entry in assay [1], in assay [5], in assay [2], in assay [3] and in assay [4] was “inactive” each time.

`O=C1NC(=O)C(=Cc2ccc3nccc(-c4ccncc4)c3c2)S1`: the Potency in assay [1] is 33.2 nM (active); in assay [5] it was 662 nM (active); in assay [2], 372 nM (active); in assay [3], 83.3 nM (active); in assay [4] it was 118 nM (active).

Regarding `CCCCCN=C(N)NN=Cc1c[nH]c2ccc(OC)cc12`, the Potency is 13200 nM (active) in assay [1], 13200 nM (active) in assay [5], 1320 nM (active) in assay [2] and 2960 nM (active) in assay [4].

Turning to `CC(=O)NC(CS)C(=O)O` (configuration not stated), the Potency entry in assay [1], in assay [5] and in assay [4] was “inactive” in each case.

Consider `C[C@H](NC(=O)C(C#N)=Cc1cccc(Br)n1)c1ccccc1`, for which the Potency in assay [1] is 2090 nM (active); in assay [5] it was 1660 nM (active); in assay [2] it was 13200 nM (active); in assay [3], 5900 nM (active); in assay [4] it was 11800 nM (active).

`CNC(=O)Nc1ccc(-c2nc(N3CC4CCC(C3)O4)c3cnn(C4CCC5(CC4)OCCO5)c3n2)cc1`: the Potency in assay [2] was 16.6 nM (active).
